From ChEMBL document CHEMBL3988442, “University of Dundee, Small-Polar-MMV Screening Library” (2021)
For some assays here: Potency and affinity values are given separately.

Columns and labels:
Parameters in all cases: scale not given: direction of the effect not stated beside the values
[1] = biological target: Protein translocase subunit SecA (Escherichia coli (strain K12)) (UniProt P10408); experiment: Assay to Identify E. coli SecA ATPase Inhibitors; assay type: functional; settings: 30 µM
[2] = biological target: T1, Ubiquitin-activating enzyme e1, putative (Leishmania donovani (strain BPK282A1)) (UniProt E9BSI1); experiment: Leishmania donovani Ubiquitin Activating Enzyme (LdE1); assay type: functional; settings: 30 µM
T1 sequence (whole entry): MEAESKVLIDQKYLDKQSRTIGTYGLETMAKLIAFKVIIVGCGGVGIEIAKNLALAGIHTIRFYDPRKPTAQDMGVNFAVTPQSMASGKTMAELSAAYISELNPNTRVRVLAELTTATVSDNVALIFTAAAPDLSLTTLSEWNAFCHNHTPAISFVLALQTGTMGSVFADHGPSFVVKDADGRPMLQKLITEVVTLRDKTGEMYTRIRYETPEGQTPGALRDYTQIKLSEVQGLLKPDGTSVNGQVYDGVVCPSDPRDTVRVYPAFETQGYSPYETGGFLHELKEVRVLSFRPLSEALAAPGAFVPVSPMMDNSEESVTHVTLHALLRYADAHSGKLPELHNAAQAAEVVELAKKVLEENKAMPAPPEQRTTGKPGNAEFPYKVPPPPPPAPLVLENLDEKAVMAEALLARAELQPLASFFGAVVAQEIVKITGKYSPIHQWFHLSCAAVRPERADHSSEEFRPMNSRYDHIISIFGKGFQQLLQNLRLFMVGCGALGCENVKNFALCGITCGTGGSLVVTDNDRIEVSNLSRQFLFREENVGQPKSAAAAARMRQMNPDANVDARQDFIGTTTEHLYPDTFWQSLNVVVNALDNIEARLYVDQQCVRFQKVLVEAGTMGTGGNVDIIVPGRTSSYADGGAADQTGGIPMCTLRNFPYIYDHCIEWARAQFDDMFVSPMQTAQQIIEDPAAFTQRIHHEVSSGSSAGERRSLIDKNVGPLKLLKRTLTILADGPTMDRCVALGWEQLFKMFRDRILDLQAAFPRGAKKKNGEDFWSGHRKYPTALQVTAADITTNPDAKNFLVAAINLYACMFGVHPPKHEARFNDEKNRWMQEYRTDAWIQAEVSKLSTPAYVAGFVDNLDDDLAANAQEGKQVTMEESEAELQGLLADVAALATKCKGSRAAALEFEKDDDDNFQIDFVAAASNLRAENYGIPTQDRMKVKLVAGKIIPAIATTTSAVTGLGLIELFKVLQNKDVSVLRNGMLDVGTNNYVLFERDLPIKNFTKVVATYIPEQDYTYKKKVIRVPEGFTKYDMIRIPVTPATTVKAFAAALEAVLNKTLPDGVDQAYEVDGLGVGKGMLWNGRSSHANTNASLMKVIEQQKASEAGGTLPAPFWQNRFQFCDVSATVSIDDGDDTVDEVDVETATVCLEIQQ

[3] = biological target: AMP-activated protein kinase, AMPK (Homo sapiens) (UniProt P54646+O43741+P54619+Q9UGJ0+Q9Y478+Q13131+Q9UGI9); experiment: AMP-dependent Kinase enzyme assay. An in vitro enzyme assay that detects ADP turnover that is directly proportional to AMPK activity. This uses naive AMPK that is activated during the assay with MK-8722; assay type: functional; settings: 30 µM
[4] = biological target: Sialic acid-binding Ig-like lectin 9 (Homo sapiens) (UniProt Q9Y336); experiment: Hs-Siglec9 ALPHAscreen SOP 20170721; settings: 10 µM
[5] = tested on: Trypanosoma cruzi; experiment: Trypanosoma cruzi phosphomannomutase and mannose-1-phosphate guanylyltransferase assay; assay type: functional; settings: 10 µM
[6] = biological target: T2, Arginase-2, mitochondrial (Homo sapiens) (UniProt P78540); experiment: in vitro enzyme assay to detect the production of urea directly proportional to the activity of Arginase II; assay type: functional; settings: 33.3 µM; further: in the data most compounds retested in dose-response had high values
T2 sequence (whole entry): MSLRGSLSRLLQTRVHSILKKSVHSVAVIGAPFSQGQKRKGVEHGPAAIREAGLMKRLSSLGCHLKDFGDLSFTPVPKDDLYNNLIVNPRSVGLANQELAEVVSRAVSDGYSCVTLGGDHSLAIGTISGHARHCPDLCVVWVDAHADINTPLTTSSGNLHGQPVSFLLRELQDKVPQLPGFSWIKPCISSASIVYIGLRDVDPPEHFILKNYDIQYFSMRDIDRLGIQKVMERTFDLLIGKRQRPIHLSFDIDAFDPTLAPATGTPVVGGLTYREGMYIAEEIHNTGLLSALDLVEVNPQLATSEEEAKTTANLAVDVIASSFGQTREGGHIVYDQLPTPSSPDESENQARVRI

[7] = biological target: T3, Proteasome subunit beta (Trypanosoma cruzi) (UniProt O96673); experiment: Trypanosoma cruzi proteasome chymotrypsin-like activity (TcProtChymo) assay.; further: in the data most compounds retested in dose-response had high values; assay type: functional; settings: 9.37 µM
T3 sequence (whole entry): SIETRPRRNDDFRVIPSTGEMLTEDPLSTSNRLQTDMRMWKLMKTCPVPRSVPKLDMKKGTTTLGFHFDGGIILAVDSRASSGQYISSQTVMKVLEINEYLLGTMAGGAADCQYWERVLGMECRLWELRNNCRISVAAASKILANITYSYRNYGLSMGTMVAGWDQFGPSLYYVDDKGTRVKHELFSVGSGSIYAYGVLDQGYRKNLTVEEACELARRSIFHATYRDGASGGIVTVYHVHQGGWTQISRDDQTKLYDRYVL

[8] = organism: Homo sapiens; experiment: To identify inhibition of the IFN signalling (Jak-Stat) pathway via expression of an eGFP reporter gene under the control of an IFN-stimulated response element (ISRE) containing MxA promoter.; assay type: functional; settings: 30 µM
[9] = biological target: T4, Tyrosyl-tRNA synthetase, putative (Trypanosoma cruzi (strain CL Brener)) (UniProt Q4DSP6); experiment: Trypanosoma cruzi tyrosyl tRNA synthetase (TcYRS) _High Tyrosine SOP; assay type: functional; settings: 30 µM; further: in the data most compounds retested in dose-response had high values
T4 sequence (whole entry): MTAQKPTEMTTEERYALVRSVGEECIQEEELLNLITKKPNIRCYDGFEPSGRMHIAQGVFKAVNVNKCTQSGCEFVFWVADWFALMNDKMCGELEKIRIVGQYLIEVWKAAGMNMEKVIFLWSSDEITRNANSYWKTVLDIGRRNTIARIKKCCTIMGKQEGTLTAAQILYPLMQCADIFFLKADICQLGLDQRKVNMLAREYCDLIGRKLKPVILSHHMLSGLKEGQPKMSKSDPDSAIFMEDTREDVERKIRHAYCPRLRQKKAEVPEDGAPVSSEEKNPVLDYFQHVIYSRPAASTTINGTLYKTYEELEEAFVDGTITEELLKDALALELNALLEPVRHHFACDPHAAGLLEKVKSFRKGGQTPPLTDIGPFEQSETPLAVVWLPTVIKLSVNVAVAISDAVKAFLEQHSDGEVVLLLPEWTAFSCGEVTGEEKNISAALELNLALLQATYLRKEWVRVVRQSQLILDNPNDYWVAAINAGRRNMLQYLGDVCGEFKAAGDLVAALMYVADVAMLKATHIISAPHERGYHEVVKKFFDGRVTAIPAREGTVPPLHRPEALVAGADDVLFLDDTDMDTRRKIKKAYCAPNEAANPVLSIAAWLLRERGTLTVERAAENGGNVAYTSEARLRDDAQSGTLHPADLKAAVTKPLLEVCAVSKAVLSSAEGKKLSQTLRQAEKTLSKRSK

[10] = biological target: T4, Tyrosyl-tRNA synthetase, putative (Trypanosoma cruzi (strain CL Brener)); experiment: Trypanosoma cruzi tyrosyl tRNA synthetase (TcYRS) SOP; assay type: functional; settings: 30 µM
[11] = biological target: Chromo domain-containing protein 1 (Saccharomyces cerevisiae (strain ATCC 204508 / S288c) (Baker's yeast)) (UniProt P32657); experiment: ScCHD-1 Enzyme Inhibition Assay; assay type: functional; settings: 30 µM; further: in the data most compounds retested in dose-response had high values
Chromo domain-containing protein 1 (Saccharomyces cerevisiae (strain ATCC 204508 / S288c) (Baker's yeast)), sequence (P32657 whole entry, the tested form may be a part): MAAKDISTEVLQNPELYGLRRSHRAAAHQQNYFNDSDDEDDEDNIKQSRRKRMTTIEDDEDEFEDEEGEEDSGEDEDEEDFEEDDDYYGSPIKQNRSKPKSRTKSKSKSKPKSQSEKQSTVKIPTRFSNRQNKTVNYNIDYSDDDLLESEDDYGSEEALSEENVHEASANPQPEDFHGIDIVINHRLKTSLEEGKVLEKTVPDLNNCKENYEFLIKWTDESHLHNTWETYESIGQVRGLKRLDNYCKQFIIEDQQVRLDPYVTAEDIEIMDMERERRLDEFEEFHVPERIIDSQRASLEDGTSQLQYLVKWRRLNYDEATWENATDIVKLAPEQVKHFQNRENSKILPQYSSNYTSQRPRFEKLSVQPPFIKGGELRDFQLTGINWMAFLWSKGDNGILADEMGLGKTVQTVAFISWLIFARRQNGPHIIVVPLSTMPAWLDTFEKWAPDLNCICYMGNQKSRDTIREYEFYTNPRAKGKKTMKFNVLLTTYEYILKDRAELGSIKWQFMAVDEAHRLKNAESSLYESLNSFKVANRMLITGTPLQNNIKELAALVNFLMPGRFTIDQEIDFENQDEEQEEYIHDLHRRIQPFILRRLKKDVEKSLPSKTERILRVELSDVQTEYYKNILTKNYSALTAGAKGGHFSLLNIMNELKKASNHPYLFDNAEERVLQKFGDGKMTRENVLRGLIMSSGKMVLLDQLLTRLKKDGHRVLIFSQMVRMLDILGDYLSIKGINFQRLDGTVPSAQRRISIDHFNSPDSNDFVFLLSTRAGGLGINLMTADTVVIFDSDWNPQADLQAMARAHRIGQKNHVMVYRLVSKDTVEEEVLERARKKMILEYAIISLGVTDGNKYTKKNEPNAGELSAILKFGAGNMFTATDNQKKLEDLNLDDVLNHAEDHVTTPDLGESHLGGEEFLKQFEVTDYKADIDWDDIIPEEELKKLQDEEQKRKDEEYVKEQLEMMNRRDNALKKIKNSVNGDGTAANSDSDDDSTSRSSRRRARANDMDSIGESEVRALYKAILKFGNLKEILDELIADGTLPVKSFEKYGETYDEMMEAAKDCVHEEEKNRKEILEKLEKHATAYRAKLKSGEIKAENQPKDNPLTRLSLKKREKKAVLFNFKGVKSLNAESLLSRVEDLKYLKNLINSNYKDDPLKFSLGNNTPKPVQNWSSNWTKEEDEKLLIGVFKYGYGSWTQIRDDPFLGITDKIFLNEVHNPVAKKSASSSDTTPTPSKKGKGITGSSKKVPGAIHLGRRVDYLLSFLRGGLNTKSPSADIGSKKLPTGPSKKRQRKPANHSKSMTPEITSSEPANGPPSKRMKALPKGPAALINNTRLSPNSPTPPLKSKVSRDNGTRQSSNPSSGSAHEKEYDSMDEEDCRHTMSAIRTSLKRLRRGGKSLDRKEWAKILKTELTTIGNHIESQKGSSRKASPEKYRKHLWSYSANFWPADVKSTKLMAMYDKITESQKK

Protein translocase subunit SecA (Escherichia coli (strain K12)), sequence (P10408 whole entry): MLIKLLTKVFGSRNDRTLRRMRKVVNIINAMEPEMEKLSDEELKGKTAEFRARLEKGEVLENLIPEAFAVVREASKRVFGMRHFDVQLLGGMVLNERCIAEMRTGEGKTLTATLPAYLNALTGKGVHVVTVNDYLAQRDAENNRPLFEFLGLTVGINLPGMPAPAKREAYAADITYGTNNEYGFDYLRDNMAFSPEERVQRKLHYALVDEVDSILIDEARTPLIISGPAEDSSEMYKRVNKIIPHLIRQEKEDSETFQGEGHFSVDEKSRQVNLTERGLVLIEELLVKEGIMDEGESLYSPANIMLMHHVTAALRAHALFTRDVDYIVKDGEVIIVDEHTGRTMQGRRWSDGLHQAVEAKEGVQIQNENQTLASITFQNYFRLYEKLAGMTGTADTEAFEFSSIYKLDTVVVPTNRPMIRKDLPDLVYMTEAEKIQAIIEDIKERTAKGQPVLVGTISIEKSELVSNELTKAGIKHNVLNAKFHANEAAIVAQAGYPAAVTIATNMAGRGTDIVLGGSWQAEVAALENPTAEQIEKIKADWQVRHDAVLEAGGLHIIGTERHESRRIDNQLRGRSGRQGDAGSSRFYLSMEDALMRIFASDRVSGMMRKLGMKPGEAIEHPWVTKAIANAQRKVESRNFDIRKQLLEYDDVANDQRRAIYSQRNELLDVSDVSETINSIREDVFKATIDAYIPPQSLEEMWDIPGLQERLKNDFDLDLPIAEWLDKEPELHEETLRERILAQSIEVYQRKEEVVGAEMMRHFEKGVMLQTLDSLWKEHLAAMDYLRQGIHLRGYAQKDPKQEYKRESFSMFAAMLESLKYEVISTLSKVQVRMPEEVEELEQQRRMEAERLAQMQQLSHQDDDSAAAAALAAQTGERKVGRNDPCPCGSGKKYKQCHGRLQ
Sialic acid-binding Ig-like lectin 9 (Homo sapiens), sequence (Q9Y336 whole entry): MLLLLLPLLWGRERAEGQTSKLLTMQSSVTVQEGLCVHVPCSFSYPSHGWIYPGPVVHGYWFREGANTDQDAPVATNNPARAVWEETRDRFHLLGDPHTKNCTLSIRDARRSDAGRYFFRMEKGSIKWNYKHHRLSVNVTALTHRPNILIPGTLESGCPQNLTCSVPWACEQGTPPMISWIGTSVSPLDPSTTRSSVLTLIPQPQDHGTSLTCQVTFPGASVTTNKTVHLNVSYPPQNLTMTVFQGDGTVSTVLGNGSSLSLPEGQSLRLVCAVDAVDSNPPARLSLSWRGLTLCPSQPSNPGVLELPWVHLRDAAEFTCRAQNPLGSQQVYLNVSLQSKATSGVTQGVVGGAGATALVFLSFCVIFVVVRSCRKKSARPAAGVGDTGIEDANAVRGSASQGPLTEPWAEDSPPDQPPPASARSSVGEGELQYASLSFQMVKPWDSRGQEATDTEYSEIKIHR

Structure (SMILES) | Percent Effect [1] [%] | Percent Effect [2] [%] | Percent Effect [3] [%] | Percent Effect [4] [%] | Percent Effect [5] [%] | Percent Effect [6] [%] | Percent Effect [7] [%] | Percent Effect [8] [%] | Percent Effect [9] [%] | Percent Effect [10] [%] | Percent Effect [11] [%]
COCCNC(=O)[C@H]1CN(c2nnc(C)s2)C[C@H]2OCC[C@@H]12 | -2.67 | 0 | 13.1 | 0.154 | -0.394 | -0.233 | 3.79 | 6.49 | 1.06 | 1.28 | 2.36
CCC(CC)c1cc(CNC(=O)N2CCOCC2CC)on1 (stereo not given) | -3.39 | 0 | -0.644 | 2.45 | 7.33 | -1.24 | 0.0858 | -31.4 | 0 | 1.24 | -0.017
COCC(=O)N1CCC(c2cccc(Cc3ccc(F)cc3)n2)CC1 | 0.623 | 9.46 | 7.38 | -1.91 | -6.13 | 3.94 | 5.15 | 22.7 | 2.15 | 11.7 | -12.4
O=C1N(Cc2ccc(F)c(F)c2)CCCC12CCN(C1CCSCC1)C2 (stereo not given) | -4.12 | -8 | -4.64 | 30.2 | 9.25 | 23.4 | 9.77 | 3.27 | 15.8 | 25.9 | 0.965
Fc1ccccc1-c1noc2c1CN(CC1CC1)CC2 | -0.719 | 13.7 | 1.26 | 4.91 | 5.68 | 1.36 | 17 | 11.6 | 7.53 | 20 | -0.386
Cc1nnc(N2C[C@@H](OCCCn3cccn3)[C@H]3OCCC[C@H]32)s1 | -0.829 | 5.48 | -5.05 | 10.8 | 1.79 | -5.19 | 24.9 | -5.83 | 7.29 | 16.1 | -7.05
CCOc1nnc(CN(C)CC2CCCN2c2cccnn2)s1 (stereo not given) | -2.36 | 7.89 | -1.61 | -2.87 | 3.41 | -8.28 | 20.2 | -2.35 | 3.19 | 10.4 | -4.84
COCCNC(=O)[C@H]1CN(Cc2nccs2)C[C@H]2OCC[C@@H]12 | -3.36 | 16.4 | -2.81 | 11.4 | 3.17 | 2.4 | 6.25 | 15.8 | 5.21 | 1.24 | -0.333
COc1ccc(CN(C)C(=O)NCc2c(C)cc(C)[nH]c2=O)cc1 | -4.97 | 15.8 | -2.27 | -2.15 | -0.84 | 1.08 | 2.12 | 9.7 | 3.45 | 18.5 | -0.177
COCCN(Cc1ccc(F)cc1Cl)C(=O)c1cccc[n+]1[O-] | -4.42 | -1.39 | 3.97 | -0.933 | -1.65 | 6.18 | 12.3 | -7.04 | 1.05 | 7.69 | -2.92
